Results filed as inconclusive are left out. Active and inactive are the calls of the source. The call rests on the fitted dose curve.
test: p53 small molecule agonists, cell-based qHTS assay with rat liver microsomes (AID 1963578); conditions: HCT-116 p53RE-bla, beta-lactamase ratio, 16 h; series mostly up to 66 µM; activation: at the top concentration
Excerpt: U.S. Tox21 Program National Center for Advancing Translational Sciences [NCATS] Division of Preclinical Innovation [DPI] U.S. Environmental Protection Agency [EPA] National Institutes of Environmental Health Sciences [NIEHS] National Toxicology Program [NTP] U.S. Food and Drug Administration [FDA] Tox21 Assay Overview: p53, a tumor suppressor protein, is activated following cellular insult, including DNA damage and other cellular stresses. The activation of p53 regulates cell fate by inducing DNA repair, cell cycle arrest, apoptosis, or cellular senescence. The activation of p53, therefore, is a good indicator of DNA damage and other cellular stresses. […] The activation of the reporter gene under culture conditions can be detected by fluorescence intensity. This cell line was used to screen the Tox21 10K compound library in the condition of presence of rat liver microsomes and to identify agonists that activate the p53 signaling pathway after in vitro metabolic activation (Ooka et al., Archive of Toxicology 96:1975-1987, 2022).
Tox21 Assay Protocol Summary: The p53RE-bla cells were dispensed at 4,000cells/3ul/well in 1536-well black-clear bottom plates. After the assay plates were incubated at 37 C, 5% CO2 incubator for 5 hours, 23 nL of compounds dissolved in DMSO, positive controls or DMSO only was transferred to the assay plate. Following compound addition, 3 uL of rat liver microsomes (Molecular Toxicology, Boone, NC) at final concentration of 0.5 mg/mL and 1uL of Beta-Nicotinamide adenine dinucleotide 2-phosphate (NADPH) at final concentration of 0.5 mg/mL were transferred to the assay plate. The plates were incubated at 37 C for 16 hours. 1 uL of LiveBLAzer detection mixture was added to each well and the plates were incubated at room temperature in the dark for 2 h.
On the % scale 0 is the no-effect control and ±100 the full control effect.

Row | Compound | activation | Potency
1 | CCCCc1ccc2nc(NC(=O)OC)[nH]c2c1 | -4.34% [at 30.3 µM] (inactive) | 
2 | CCC(C)c1cc(C(C)(C)C)c(O)c(C(C)(C)C)c1 (stereo not given) | 1.2% (inactive) | 
3 | CCS(=O)(=O)c1ccc(OC)c(C(=O)OC)c1 | -0.11% [at 30.3 µM] (inactive) | 
4 | C1CCOC1 | -1.49% (inactive) | 
5 | Cc1cc(O)c2ccccc2c1O | -13.4% [at 30.3 µM] (inactive) | 
6 | O=C(O)C1(C(=O)Nc2ccc(Cl)cc2Cl)CC1 | -4.43% (inactive) | 
7 | CCOB(OCC)OCC | 0.686% (inactive) | 
8 | C=CC(C)=CCC=C(C)C | -6.37% (inactive) | 
9 | CSc1c(Cl)c(Cl)c(Cl)c(Cl)c1Cl | 0.12% (inactive) | 
10 | NC(=S)NC(N)=S | -2.3% (inactive) | 
11 | O=C(O)c1ccccc1C(=O)OCc1ccccc1 | -4.54% (inactive) | 
12 | CC(O)(c1ccc(Cl)cc1)c1ccc(Cl)cc1 | 1.23% (inactive) | 
13 | CCn1c(=O)c2c(nc(/C=C/c3ccc(OC)c(OC)c3)n2C)n(CC)c1=O | 2.14% [at 30.3 µM] (inactive) | 
14 | COc1cc(Nc2c(C#N)cnc3cc(OCCCN4CCN(C)CC4)c(OC)cc23)c(Cl)cc1Cl | -3.01% [at 30.3 µM] (inactive) | 
15 | CC(C)Cc1ccc(CC(=O)O)cc1 | 0.271% [at 30.3 µM] (inactive) | 
16 | CN[C@H]1CC[C@@H](c2ccc(Cl)c(Cl)c2)c2ccc(S(N)(=O)=O)cc21 | 0.739% (inactive) | 
17 | O=C1NCCN1 | 3.93% (inactive) | 
18 | c1ccc(C(O[C@@H]2CCCN(CCc3ccc4c(c3)OCO4)C2)c2ccccc2)cc1 | -1.71% (inactive) | 
19 | Cc1cc(O)c(C(C)C)cc1Cl |  | inactive
20 | COc1ccc2cc(S(=O)(=O)N[C@H](CC(=O)N[C@H](Cc3ccc(CN4[C@H](C)CCC[C@@H]4C)cc3)C(=O)N(C)C(C)C)c3ccc4c(c3)OCO4)ccc2c1 | -5.44% (inactive) | 

Row | Compound | activation | Potency
21 | CC(C)(C)CC(C)(C)c1ccc(OCCO)cc1 | 0.145% (inactive) | 
22 | CCN(CCCc1ccccc1)CCCc1ccccc1 | 2.27% [at 30.3 µM] (inactive) | 
23 | C=C[Si](OCC)(OCC)OCC | -2.23% (inactive) | 
24 | CCc1c(C)cc(N)c(CC)c1N | 0.0184% (inactive) | 
25 | O=[N+]([O-])c1ccc(Nc2ccc(Nc3ccccc3)c(S(=O)(=O)O)c2)c([N+](=O)[O-])c1 | -0.2% (inactive) | 
26 | CC(C)(C)c1cc(/C=C2\SC(=N)NC2=O)cc(C(C)(C)C)c1O | -1.57% (inactive) | 
27 | O=CC=C(c1ccccc1)c1ccccc1 | -2.22% (inactive) | 
28 | CCC(C)n1ncn(-c2ccc(N3CCN(c4ccc(OC[C@H]5CO[C@](Cn6cncn6)(c6ccc(Cl)cc6Cl)O5)cc4)CC3)cc2)c1=O (stereo not given in full) | -0.564% [at 30.3 µM] (inactive) | 
29 | Fc1ccc(C(c2ccc(F)cc2)N2CCNCC2)cc1 | 5.94% [at 30.3 µM] (inactive) | 
30 | CN1CC[C@H](c2c(O)cc(O)c3c(=O)cc(-c4ccccc4Cl)oc23)[C@H](O)C1 | -15.1% [at 30.3 µM] (inactive) | 
31 | O=C(O)c1cc(C(=O)O)cc(C(=O)O)c1 | 0.316% (inactive) | 
32 | CC1(CN2CCC(n3c(=O)[nH]c4ccccc43)CC2)OCc2ccccc2-n2cccc21 (stereo not given) | -0.809% [at 30.3 µM] (inactive) | 
33 | CO[C@@H]1[C@@H](OC)[C@H](C)[C@@](O)(CC(=O)O)O[C@H]1[C@H](C)[C@H]1O[C@@]2(CC[C@@](C)([C@H]3CC[C@@](C)([C@@H]4O[C@@H]([C@H]5O[C@](C)(O)[C@H](C)C[C@@H]5C)C[C@@H]4OC4C[C@H](OC)[C@@H](OC)[C@H](C)O4)O3)O2)C[C@H](O)[C@H]1C (stereo not given in full) | -1.11% [at 30.3 µM] (inactive) | 
34 | O=C(NCc1ncc(C(F)(F)F)cc1Cl)c1c(Cl)cccc1Cl | -1.43% (inactive) | 
35 | O=C(O)Cn1cnnn1 | 0.84% [at 30.3 µM] (inactive) | 
36 | CCN(CC)CCNC(=O)c1c(C)[nH]c(/C=C2\C(=O)Nc3ccc(F)cc32)c1C | -16.5% [at 30.3 µM] (inactive) | 
37 | C[C@@H](c1ncncc1F)C(O)(Cn1cncn1)c1ccc(F)cc1F (stereo not given in full) | -3.61% [at 30.3 µM] (inactive) | 
38 | CCCCCCCCCCC1CO1 (stereo not given) | 0.03% (inactive) | 
39 | O=C=Nc1ccc(Cl)c(Cl)c1 | -4.94% (inactive) | 
40 | Cc1oc2c(NC(=O)c3c(Cl)cccc3Cl)cccc2c1C(C)(C)O | 4.17% (inactive) | 
